Assay outcomes deposited in PubChem by ICCB-Longwood Screening Facility, Harvard Medical School.
MenB inh = blocks the Mycobacterium tuberculosis MenB enzyme | inhibition, % (test concentration not listed) | P9WNP5 | 100,000 tested, 0.43% active | MenB enzyme assay, absorbance read-out; in the data active = inhibition above about 21%, passing the limit was not always enough
MbtI inh = blocks the Mycobacterium tuberculosis siderophore enzyme MbtI | purified MbtI enzyme, fluorescence intensity read-out | P9WFX0 | 100,000 tested, 0.89% active | inhibition, % (no concentration beside the values); in the data active = inhibition mostly above about 56%, no sharp cut-off; inactive = mostly below about 77%
PV pol inh = poliovirus RNA polymerase inhibition | P03300 | poliovirus polymerase elongation, fluorescence polarization; hits give low values | 150,000 tested, 0.66% active | % elongation, % (compound at 16.7 µg/mL); in the data active = % elongation below about 90%
Target sequence (P03300 1749-2209 limits assumed): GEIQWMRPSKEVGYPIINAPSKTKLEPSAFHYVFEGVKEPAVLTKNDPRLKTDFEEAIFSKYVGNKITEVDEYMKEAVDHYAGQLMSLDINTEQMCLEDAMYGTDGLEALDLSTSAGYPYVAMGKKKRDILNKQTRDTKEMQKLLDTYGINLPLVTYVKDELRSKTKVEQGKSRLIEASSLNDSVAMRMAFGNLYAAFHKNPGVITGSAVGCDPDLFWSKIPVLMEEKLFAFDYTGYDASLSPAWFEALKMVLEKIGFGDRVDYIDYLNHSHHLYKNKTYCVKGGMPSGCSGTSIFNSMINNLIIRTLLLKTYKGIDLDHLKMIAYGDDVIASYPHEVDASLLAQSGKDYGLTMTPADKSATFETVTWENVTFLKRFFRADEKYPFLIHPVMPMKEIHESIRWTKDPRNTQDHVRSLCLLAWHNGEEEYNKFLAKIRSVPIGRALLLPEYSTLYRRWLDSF
AID504770 = growth inhibitors of E. coli YBA685 in a screen for V. cholerae RctB (chromosome II replication) inhibitors; E. coli YBA685 rctB-dependent plasmid, OD600 growth, 3 h; hits give low values; z-score (concentration not given with the values); 130,000 tested, 0.27% active; in the data active = z-score below about -2, passing the limit was not always enough
Active calls of the source: *; / = no result given. The list is not random: actives were taken first. Their share in the collection is about 1.5%.

SMILES	MenB inh	MbtI inh	PV pol inh	AID504770
CC(C)N(C(=O)NC(=O)Nc1ccc(C=C(C#N)C#N)cc1)S(C)(=O)=O	-143	13	88*	-0.25
CCN(CC)C(=O)COc1ccc2ccc(=O)oc2c1	9	-43	104	0.05
Cc1ccc(OCc2nnc(SCC(=O)NC3CCCCC3)n2C(C)C)c(C)c1	1	-3	100	0.6
CC(C)CCn1c(=O)c2ccccc2n2c(COC(=O)c3ccc(S(=O)(=O)N(C)C)cc3)nnc12	-18	19	103	0
O=C1Nc2ccccc2-c2ccccc2N1	8	111	101	-0.25
CC(C)N1CCCc2cc(CN)ccc21	29	/	31	0.3
Cn1ccccc1=S	-12	24	101	0.95
O=c1ccc2cc3c([nH]c4ccc(Br)cc43)oc-2c1O	-119	97*	86	0.5
CC(NCCC(=O)O)c1ccccc1 (stereo not given)	34*	-3	99	1.6
COc1ccc(C(=S)N2CCCC2)cc1OC	1	6	101	0.15
N#CC1(C#N)C2C=CC(C2)C1(C#N)C#N	-16	12	103	-5.9*
CC1(C)Cc2c(C#N)c(N)sc(=S)c2CO1	-32	37	99	0.1
N#CS/C=C/C(=O)c1ccccc1	-51	100*	96	-2.7*
CCNc1ncnc2c1nnn2C	/	/	103	/
O=C1CCc2cc(S(=O)(=O)Nc3ccccc3)cc3c2N1CCC3	-16	10	105	0.2
FC(F)(F)c1cc(C(F)(F)F)n2[nH]c(=S)nc2n1	-103	96*	98	-0.3
C=CCNc1ncnc2c1cnn2C	/	/	/	2.1
CCCCN(C)Cc1cccc(OC)c1OC	-11	-8	102	-0.4
CCOC(=O)Cc1c[nH]c2ccccc12	6	-16	100	1.1
O=C(/C=C/c1ccccc1)ON1C(=O)CCC1=O	-14	/	35*	0.65
CC1CCN(CCCNC(=O)c2cn(C)c3ccc(S(=O)(=O)N(C)C4CCCCC4)cc3c2=O)CC1	/	/	108	/
COC(=O)CNS(=O)(=O)c1cccs1	-13	-8	102	-0.1
COC(=O)c1c(-c2cccs2)csc1NC(=O)c1ccc(C)cc1	/	/	76*	/
CN(c1ccc(O)cc1)c1nc(O)c(C2=c3ccccc3=NC2=O)s1	-128	-12	100	-0.45
O=C(NC1CCN(Cc2ccccc2)CC1)c1ccc(Cn2c(=O)c3ccccc3n(Cc3ccc(Cl)cc3)c2=O)cc1	/	/	99	/
SMILES	MenB inh	MbtI inh	PV pol inh	AID504770
CC(=O)/C=C(\C)Nc1ccccc1S	28*	1	101	-1.2
CC(/C=C1\SC(=S)N(CC(=O)Nc2ccccn2)C1=O)=C\c1ccccc1	/	/	/	0.1
COC(=O)C(C)n1nnc2sc(-c3ccccc3)cc2c1=O (stereo not given)	/	/	126	/
N#CSC1CC(=O)N(c2ccc(F)cc2)C1=O (stereo not given)	-11	99*	103	-1.8
Cn1nc(-c2ccc(-c3ccn[nH]3)s2)cc1C(F)(F)F	/	/	/	0.8
FC(F)(F)c1ccccc1NNC(=S)NCCN1CCOCC1	-25	71*	98	0.7
COC(=O)c1cc2cccc(OC)c2oc1=O	15	10	101	-0.65
COCCn1c(=NC(=O)CN2C(=O)c3ccccc3C2=O)sc2ccccc21	-26	-4	103	-0.75
CCOc1ccccc1NC(=O)/C=C/C(N)=O	/	/	/	-0.8
O=C(COc1ccc(Cl)cc1)Nc1sc2c(c1C(=O)Nc1cccc(Cl)c1)CCCC2	/	/	81*	/
CCOC(=O)CC(=O)c1ccccc1	34*	16	107	-0.85
[O-]c1n[n+](-c2ccc(Cl)cc2)cc2ccccc12	/	/	/	0.5
CNc1c(C(=O)c2ccc(F)cc2)sc(N)c1C#N	-33	13	102	0.95
CC(C)Cn1c(CCNC(=O)C(C)(C)C)nc2ccccc21	/	/	/	-0.85
CC(C)Oc1ccccc1CN	32*	3	101	1
O=C(CC1CCCCC1)NCC1CCCO1 (stereo not given)	31*	2	103	1.4
c1cc2c(cc1CNc1ccc(N3CCCC3)cc1)OCO2	-37	43	105	-0.7
CCOc1ccc(S(=O)(=O)Nc2ccc3c(c2)CCCN3C(=O)c2cccs2)cc1	/	/	112	/
CCOC(=O)c1nn(-c2ccc(OC)cc2)c(=O)c2c(N)scc12	-4	54*	97	0.15
NC(=O)C1CC2C=CC1C2 (stereo not given)	/	-10	101	-0.65
O=C(Oc1nsnc1N1CCOCC1)c1ccccc1	-6	/	47*	-1.2
CCC(=O)Nc1nnc2n1CCS2	/	/	107	/
O=S(=O)(Nc1nc2ccccc2nc1Nc1ccccc1F)c1ccc(Cl)cc1	-25	-6	101	2.1
CCCOc1ccc(/C=C/C(=O)Nc2sc(C)c(C)c2C(=O)OCC)cc1OC	/	/	73*	/
COc1ccc(-c2nn(C)c3sc(C(=O)NCCN(C)C)cc23)cc1OC	/	/	60*	/
SMILES	MenB inh	MbtI inh	PV pol inh	AID504770
CC1(C)NC(C)(C)/C(=N\O)C(=NO)/C1=N\O	-31	-10	99	-0.55
COc1ccc(NS(=O)(=O)c2ccc3oc(SC/C(O)=C(\C#N)c4nc5ccccc5s4)nc3c2)cc1	-24	42	106	-0.85
COc1ccc(-c2n[nH]c(=S)[nH]c2=O)cc1	-35	77*	94	0.3
N#Cc1c(N2CCCC(O)C2)nc(N)c2c(N)nc3c(c12)CC(=O)N3C12CC3CC(CC(C3)C1)C2 (stereo not given)	-25	-14	39*	1.3
COC(=O)c1cc(-c2ccccc2)sc1NC(=O)C1CCCO1 (stereo not given)	-33	/	85*	-0.85
O=c1[nH]c(-c2cccnc2)nc2ccccc12	/	/	/	2
O=C(Nc1ccccc1)Nc1ccc2nnsc2c1	9	3	103	-1.5
Cc1nc(CSc2nnc(Cc3cccc4ccccc34)n2N)cs1	-28	57*	100	-3.8
CC1(C)CC(=O)C(C2(O)C(=O)NC(=O)NC2=O)=C(O)C1	-86	-3	56*	-0.25
O=C1C(NS(=O)(=O)c2ccccc2)=C/C(=N\S(=O)(=O)c2ccc(F)cc2)c2ccccc21	0	-2	78*	-0.85
Cc1[nH]c(=S)sc1CC(=O)N(C)Cc1ccccc1Cl	-12	76*	104	0.6
c1ccc(Cc2nnc3sc(Nc4ccccc4)nn23)cc1	-13	-11	102	-0.7
COc1ccc(Cl)cc1NC(=O)c1c(NCc2sccc2C)sc2c1CCCC2	/	/	70*	/
O=C1c2ccccc2C(=O)N1Cc1ccco1	-7	1	103	0.25
CC1(C)CC(=O)C=C(NNc2ccccn2)C1	-78	58*	101	-0.55
COc1ccc(N2CCN(CCN3CCCCC3)CC2)cc1	19	9	101	-0.1
S=c1sc2ccccc2n1CN1CCN(c2ccccn2)CC1	-30	145	99	-0.35
CSc1ccccc1NC(=O)CN1CCc2ccccc21	-9	4	88*	0.1
Fc1ccc(-c2ccc(CNCCCSc3ncccn3)o2)cc1Cl	-32	24	103	-0.45
Cc1ccc(S(=O)(=O)NC(CO)C(=O)O)cc1 (stereo not given)	31*	5	102	-0.65
O=C1NCC(O)=C1/C=N/Nc1ccccc1	0	45	103	-4*
CN(C)CCNc1ncnc2sc(-c3ccccc3)cc12	-9	106	87*	-1.1
